Consider 13 compounds from PubChem BioAssay (NCI).

Common to all, as to assay: NCI-60 one-dose screen, 48 h (100 = growth as untreated, 0 = no growth, -100 = all killed)
Common to all, as to details: 10 µM unless noted

Experiment [1] has as its system HCT-15 colon.
For experiment [2], the system named is HT29 colon.
Experiment [3] deals with SNB-75 CNS.
For experiment [4], the system named is SNB-19 CNS.
Experiment [5] deals with U251 CNS.
For experiment [6], the system named is PC-3 prostate.
For experiment [7], the system named is SK-MEL-5 melanoma.
The test system of experiment [8] is UACC-62 melanoma.
The subject of experiment [9] is LOX IMVI melanoma.
The subject of experiment [10] is SK-MEL-28 melanoma.

Each structure is given as a SMILES string. This is part of a sample that, as a whole, favours compounds with a hit. Of some 83,000 tested, about 20% had one in any assay.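 The endpoint reported here, percent growth, reads 100 for growth as untreated, 0 for no net growth and -100 for all cells dead.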 A number with no mark means an inactive call. Active and inactive are the calls of the source. How the source made its calls: active means growth percent below 10; inactive means the rest.

In the case of `CN(C)C(=O)Oc1ccccc1-c1ccccc1`, the growth was 103% in experiment [1]; 101% in experiment [2]; 107% in [3]; 104% in experiment [4]; 101% in experiment [5]; 91.9% in experiment [6]. For the same compound, the growth in experiment [7] is 102%; in experiment [8], 104%; in experiment [9], 97%; in experiment [10], 116%.

Regarding `CCC[CH2][Sn]([CH2]CCC)([CH2]CCC)[O]c1ccc(Cl)cc1Cl`, the growth in [1] is -62.5% (active); in experiment [2] it was -52.3% (active); in experiment [3], -93.6% (active); in [4], -81% (active); in [5], -74% (active); in [6] it was -70% (active). Moreover, the growth was -99.8% (active) in experiment [7], -88.4% (active) in experiment [8], -81.4% (active) in experiment [9] and -96.9% (active) in experiment [10].

Take `COC(=O)[C@@H](C)C[C@H](Cc1ccc(F)cc1)NC(=O)c1csc([C@@H](C[C@H](C(C)C)N(C)C(=O)[C@@H](NC(=O)[C@H]2CCCCN2C)C2CC2)OC(C)=O)n1`: the growth in experiment [1] is 12.4%; in experiment [2], 0.34% (active); in experiment [3], 54.3%; in experiment [4], 36.5%; in experiment [5] it was 5.77% (active); in [6], 28.7%. For the same compound, the growth is -20.7% (active) in experiment [7], 43.3% in experiment [8], 23.9% in experiment [9] and 59% in experiment [10].

Take `COc1cc(/C=C\c2cc(OC)c(OC)c(OC)c2)cc(N/C=C\C(=O)c2cc(OC)c(OC)c(OC)c2)c1OC`: the growth in experiment [1] is 19.6%; in [2], 3.93% (active); in experiment [3], -6.67% (active); in [4], 43.4%; in [5] it was 31%; in experiment [6] it was 21.1%. In addition, the growth is 5.18% (active) in experiment [7], 16.8% in experiment [8] and 28.6% in experiment [9].

Regarding `O=[N+]([O-])CC(O)C(Cl)(Cl)Cl` (stereo not drawn), the growth in experiment [1] was 102%; in experiment [2] it was 111%; in experiment [3], 81.1%; in [4] it was 106%; in [5], 99.1%; in experiment [6], 94.9%. The growth in experiment [7] is 107%; in [8] it was 107%; in experiment [9] it was 99.8%; in experiment [10], 102%.

As to `CC[C@H](C)[C@@H]([C@@H](CC(=O)N1CCC[C@H]1[C@H](OC)[C@@H](C)C(=O)N[C@H](C)[C@@H](O)c1ccccc1)OC)N(C)C(=O)[C@@H](NC(=O)[C@@H](NC)C(C)C)C(C)C`, the growth in experiment [1] is 17.2%; in experiment [2], 3.65% (active); in [3] it was 39%; in experiment [4] it was 45.4%; in experiment [5] it was 6.43% (active); in [6], 29.1%. In addition, the growth in experiment [7] was -37.6% (active); in experiment [8], 47.3%; in experiment [9], 19.6%; in experiment [10], 63.5%.

Turning to `CCCCCCCOC(C(=O)OCCN(CC)CC)(c1ccccc1)c1ccccc1`, the growth in experiment [1] is 49.9%; in experiment [2], 31.4%; in experiment [3] it was 86.1%; in [4], 94%; in experiment [5], 77.8%; in experiment [6], 61.2%. For the same compound, the growth in experiment [7] was 78.2%; in experiment [8], 103%; in experiment [9], 92.2%; in [10], 96%.

For the compound `COC(=O)[C@@H](C[C@H](Cc1ccccc1)NC(=O)c1csc([C@@H](C[C@H](C(C)C)N(C)C(=O)[C@@H](NC(=O)[C@H]2CCCCN2C)C(C)C)OC(C)=O)n1)NC(=O)OCc1ccccc1`, the growth in experiment [1] was 9.05% [9.5 µM] (active); in experiment [2] it was -19.6% [9.5 µM] (active); in [3], 25.6% [9.5 µM]; in experiment [4], 25.4% [9.5 µM]; in experiment [5], 6.82% [9.5 µM] (active); in [6], 32.2% [9.5 µM]. In addition, the growth is -3.63% [9.5 µM] (active) in experiment [7], 27.1% [9.5 µM] in [8], 14.7% [9.5 µM] in experiment [9] and -52.6% [9.5 µM] (active) in experiment [10].

`O=C(Nc1ccncc1F)c1cn(CC2CC2)c2ccccc12`: the growth in experiment [1] is 97.3%; in [2], 102%; in experiment [3], 103%; in [4], 97.2%; in experiment [5] it was 98.4%; in experiment [6], 97.6%. In addition, the results for the growth in experiment [7], in experiment [8] and in experiment [9] were 97.3%, 95.3% and 97%, respectively.

Consider `CCCCCC1(CCBr)C(=O)NC(=O)NC1=O`, for which the growth in [1] was 97.7%; in experiment [2], 107%; in experiment [3], 99.2%; in experiment [4] it was 111%; in experiment [5] it was 93.4%; in [6] it was 100%. The growth is 109% in experiment [7], 108% in experiment [8], 104% in experiment [9] and 118% in experiment [10].

For `COC(=O)[C@@H](C)C[C@H](Cc1ccccc1)NC(=O)c1csc([C@@H](C[C@H](C(C)C)N(C)C(=O)[C@@H](NC(=O)[C@H]2CCCCN2C)C(C)C)OC(C)=O)n1`, the growth in [1] was 15%; in [2], 5.25% (active); in experiment [3], 5.98% (active); in experiment [4] it was 65.6%; in experiment [5], -1.97% (active); in experiment [6], 7.77% (active). Besides, the growth in experiment [7] is -50.2% (active); in experiment [8], 41.7%; in experiment [9], 14.2%; in experiment [10], 39.2%.

Take `N/C(=N\N=C\c1ccc(-c2ccccc2)cc1)N[N+](=O)[O-]`: the growth was 31.6% in experiment [1]; 14% in experiment [2]; -1.49% (active) in experiment [3]; 55.3% in experiment [4]; 31.1% in experiment [5]; 29.8% in experiment [6]. In addition, the growth in [7] was 19.8%; in [8], 49.4%; in [9], 41.9%; in experiment [10] it was 54%.

In the case of `COc1ccc(Nc2ccnc3cc(Cl)ccc23)cc1CN(CCCl)CCCl`, the growth in [1] is -12.1% (active); in [2] it was 1.34% (active); in [3] it was -10.8% (active); in experiment [4] it was -0.124% (active); in experiment [5] it was -11% (active); in experiment [6], -4.22% (active). In addition, the growth in [7] is -88.4% (active); in [8], -87% (active); in experiment [9], -51.6% (active); in experiment [10], -38.3% (active).
